Assay outcomes from PubChem BioAssay.
Most compounds without a hit are left out; they make up all but 5.5% or so of the library.
FBPA coupling cs – inhibits coupling enzyme system, counter-screen for aldolase hits | activity change, negative = inhibition, % at 58.2 µM, hits read low | hit rate 0.67% among 290,000 | coupling enzyme system counterscreen, AmpLite Red fluorescence | AID 2472; in the data active = activity change below about -30%
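Fluorescence at 525 nm excitation and 598 nm emission measured inhibition of the coupled detection system without aldolase. Compounds (at 57.5 uM final) were preincubated 10 min at room temperature with coupling enzyme reagent before a 20 min substrate/AmpLite Red step.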
Sfp inh – inhibitors of Bacillus subtilis Sfp phosphopantetheinyl transferase; Potency, µM, without a hit: largest response in the series, negative = inhibition, actives largely listed as inhibitors; Biochemical Sfp PPTase activity, qHTS; hit rate 3.5% among 310,000; Q9F4F7; AID 1490;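 also: the enzyme is Sfp with the accession as filed and its product quenches rhodamine fluorescence; potency is read from the fitted curve at half-maximal effect; 0% = enzyme reaction without inhibitor and -100% = no enzyme wells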
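Step 1, compound plus 15 nM Sfp-PPTase, 15 min, room temperature. Step 2, add rhodamine-CoA (5 uM) and BHQ-2-YbbR (12.5 uM). Step 3, read 525/598 nm fluorescence at 0 and 30 min.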
ELG1 repair inh – blocks ELG1-dependent DNA repair in HEK293T cells; HEK293T ELG1-luciferase reporter, luminescence, 16 h; DNA damage induced by 5-fluorouridine; Potency, µM (doses to about 46.1 µM), inactives show top-dose activity change, negative = inhibition, usual class: inhibitors; hit rate 2.3% among 330,000; also: potency is read from the fitted curve at half-maximal effect; nearly all actives have a fitted effect of over 55% in size
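Luminescence from the luciferase reporter, measured 30 min after ONE-Glo reagent at room temperature, was the read-out. Beforehand, 2,000 cells per well were exposed for 16 hr at 37 °C to 5-fluorouridine together with compound or vehicle.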
Giardia killer – kills Giardia lamblia. Giardia lamblia trophozoite viability. activity change, % at 7.66 µM, hits read low. hit rate 0.15% among 340,000. AID 540267; in the data active = activity change below about -80%; inconclusive = between about -30% and that limit;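 also: parasites exposed to compound for two days anaerobically before the ATP read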
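Compounds were tested on trophozoites seeded at 100 cells/well and held 48 hrs at 37 deg C anaerobically. An ATP-based luminescent kit measured the remaining live cells.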
* marks the source's active call; other numbers are inactive results. Unless noted, calls follow the shape of the dose curve; as a rule, active = well fitted curve in the direction sought with a large enough effect; inconclusive = small, poorly fitted or top-dose-only effect, or another doubt; inactive = no such curve, though single readings can be large; an effect the other way counts as inactive or inconclusive. Unless noted, % is scaled to controls: 0 for no effect and ±100 for the full control effect.

S=C(NCCN1CCOCC1)N/N=C/c1cccs1 was read as FBPA coupling cs 1, Sfp inh -2%, ELG1 repair inh -5% and Giardia killer -15.
O=C(O)c1ccc(CSc2nc(-c3ccc(Cl)cc3)cc(C(F)(F)F)n2)cc1 was read as FBPA coupling cs 27, Sfp inh 50µM*, ELG1 repair inh -8% and Giardia killer -14.
Screening O=C(Nc1ccc(Cl)cn1)c1ccc([N+](=O)[O-])o1 returned FBPA coupling cs -5, Sfp inh 15%, ELG1 repair inh -24% and Giardia killer inconclusive.
For CC(C)n1cc(/C=C/c2cc[n+](C)cc2)c2ccccc21 the results were FBPA coupling cs -33*, Sfp inh 8%, ELG1 repair inh inconclusive and Giardia killer 3.
For COC(=O)c1c(NC(C)=O)sc(C(=O)Nc2ccccc2F)c1C the results were FBPA coupling cs 2, Sfp inh 71µM*, ELG1 repair inh inconclusive and Giardia killer -17.
Screening CN(C)C(=O)OCc1c(-c2ccccc2)ncc2ccccc12 returned ELG1 repair inh -17% and Giardia killer -6.
`COC(=O)[C@@H]1CC[C@H](C)[C@@H](c2ccc(C)cc2)N1C(=O)c1ccc(/C=N/O[C@@H](C)CN2CCCCc3nc(C)c(C)cc32)cc1` gave FBPA coupling cs -8, Sfp inh 25µM* and ELG1 repair inh inconclusive.
`O=C(Nc1ccc(Cl)c(S(=O)(=O)N2CCOCC2)c1)c1ccccn1` gave FBPA coupling cs -2, Sfp inh -24%, ELG1 repair inh 0% and Giardia killer -2.
Screening O=C(O)c1cc(Nc2cc(Cl)c3nonc3c2[N+](=O)[O-])ccc1O returned FBPA coupling cs 9, Sfp inh 45µM*, ELG1 repair inh 11% and Giardia killer -24.
Screening COC(=O)c1sc(NC(=O)COc2cccnc2[N+](=O)[O-])c(C(=O)OC)c1C returned ELG1 repair inh -20% and Giardia killer -82*.
Screening OC(CN1CCN(c2ccccn2)CC1)Cn1c2ccc(Cl)cc2c2cc(Cl)ccc21 (stereo not given) returned FBPA coupling cs -6, Sfp inh -4%, ELG1 repair inh -1% and Giardia killer -10.
For COc1ccc(S(=O)(=O)N2CCc3ccccc32)cc1[N+](=O)[O-] the results were FBPA coupling cs 0, Sfp inh -4%, ELG1 repair inh 6.5µM* and Giardia killer 2.
`CC1Sc2ccc(S(=O)(=O)N3CCC(C(=O)Nc4cccc(Cl)c4)CC3)cc2NC1=O` (stereo not given) gave Sfp inh 21%, ELG1 repair inh inconclusive and Giardia killer 10.
For Oc1cc2c(c(Cl)c1O)CCNC[C@H]2c1ccccc1 the results were FBPA coupling cs -6 and Sfp inh 79µM*.
Screening Cc1oc(-c2ccccc2Cl)nc1CS(=O)(=O)CC(=O)NC1CCCC1 returned FBPA coupling cs 3, Sfp inh 11%, ELG1 repair inh -5% and Giardia killer -21.
CCOC(=O)c1c(C)n(C)c2ccc(OCC(O)Cn3nc(C)c(Br)c3C)cc12 (stereo not given) was read as FBPA coupling cs 1, Sfp inh 3%, ELG1 repair inh 21µM* and Giardia killer 8.
COc1cc(OC)c(OC)cc1/C=C1\CC(C)C/C(=C\c2cc(OC)c(OC)cc2OC)C1=O (stereo not given) was read as FBPA coupling cs -2, Sfp inh 45µM*, ELG1 repair inh 7.3µM* and Giardia killer 11.
O=C(O)CN1C(=O)/C(=C\c2cccc(OCc3ccc(Cl)cc3Cl)c2)SC1=S was read as FBPA coupling cs 15, Sfp inh 79µM*, ELG1 repair inh inconclusive and Giardia killer 0.
`COc1ccc(N(C)S(=O)(=O)c2cccc(C(=O)N3CCN(S(=O)(=O)c4ccc(C)cc4)CC3)c2)cc1` gave Sfp inh 15%, ELG1 repair inh -28% and Giardia killer 6.
COc1cc(C(=S)N2CCOCC2)ccc1OS(=O)(=O)c1ccc(NC(C)=O)cc1 was read as FBPA coupling cs 14, Sfp inh 2%, ELG1 repair inh 12µM* and Giardia killer -7.
COc1cccc(-c2csc(N3CCN(CC(=O)Nc4ccc5c(c4)OCO5)CC3)n2)c1 was read as FBPA coupling cs 1, Sfp inh -5%, ELG1 repair inh inconclusive and Giardia killer 8.
`C=CCS(=O)(=O)c1cccc2cccnc12` gave FBPA coupling cs -34*, Sfp inh 5%, ELG1 repair inh 12% and Giardia killer 17.
Screening CN(CC(=O)Nc1ccccc1C(F)(F)F)CC(=O)N1CCCCCC1 returned ELG1 repair inh 3% and Giardia killer 2.
Screening Cc1cc(C)c(C#N)c(SCC(=O)c2cccs2)n1 returned FBPA coupling cs 1, Sfp inh 12%, ELG1 repair inh inconclusive and Giardia killer 1.
CCCCN(C(=O)CCC(=O)O)C1CC(=O)N(c2ccc(OCCC)cc2)C1=O (stereo not given) was read as FBPA coupling cs 3, Sfp inh 12%, ELG1 repair inh 12% and Giardia killer -28.
COc1ccc(-c2cc(C(F)F)n3ncc(C(=O)N4CCCCC4)c3n2)cc1 was read as FBPA coupling cs 0, Sfp inh -5%, ELG1 repair inh inconclusive and Giardia killer 5.
Screening COc1ccc(NC(=O)C2CCN(c3nc(C)cc(C)n3)CC2)cc1 returned FBPA coupling cs 4, Sfp inh 12%, ELG1 repair inh -14% and Giardia killer 3.
`Oc1c(Cl)cc(Cl)cc1/C=N/c1nccs1` gave FBPA coupling cs -5, Sfp inh 50µM*, ELG1 repair inh -21% and Giardia killer -12.
`CC1(CCl)N([O-])C2=C(CCCC2)[N+]1=O` (stereo not given) gave FBPA coupling cs -22, Sfp inh 35µM*, ELG1 repair inh 0% and Giardia killer 4.
`CCOCCCNC(=O)c1cc(Sc2ccc(F)cc2)nc2ccccc12` gave FBPA coupling cs 4, Sfp inh 6%, ELG1 repair inh 18µM* and Giardia killer 33.
COc1ccc(N2CCN(C(=O)c3ccc4c(c3)NC(=O)C(CSCc3c(F)cccc3Cl)N4)CC2)cc1 (stereo not given) was read as FBPA coupling cs -1, Sfp inh -27% and ELG1 repair inh 8%.
CCN(CC(=O)Nc1ccc(OC)cc1)C(=O)Cc1cccs1 was read as ELG1 repair inh 11% and Giardia killer 5.
Screening NS(=O)(=O)c1ccc(NC(=O)CSc2nc(Nc3ccccc3)nc(N3CCOCC3)n2)cc1 returned Sfp inh 7%, ELG1 repair inh inconclusive and Giardia killer -15.
For CCS(=O)(=O)N1CCN(c2ccc(C(=O)N3CCOCC3)cc2[N+](=O)[O-])CC1 the results were FBPA coupling cs 4, Sfp inh 16%, ELG1 repair inh -2% and Giardia killer 1.
`COc1ccc(NC(=O)c2cc(-c3ccco3)nc3ccccc23)cc1S(=O)(=O)N1CCOCC1` gave FBPA coupling cs -11, Sfp inh 5µM*, ELG1 repair inh 10µM* and Giardia killer 8.
Screening CC(Oc1ccccc1)C(=O)N1CCc2ccccc2C1 (stereo not given) returned FBPA coupling cs 0, Sfp inh 7%, ELG1 repair inh 3% and Giardia killer 2.
